Z-score data for 116 compounds are collected here from PubChem BioAssay AID488969 (Vanderbilt High Throughput Screening Facility, 2010).

In all, about 110,000 compounds were measured (“z-score”: median about -0.1, highest 2% from about 2 on). This excerpt belongs to a sample that is enriched for the highest values. The source made the active and inactive calls.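 Rule for the calls: active = z-score in the third read window above 3 or below -3; inactive = the rest.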

This assay deals with Metabotropic glutamate receptor 8 (Rattus norvegicus) (UniProt P70579). The assay can be described thus: mGluR8 Gi/Go-coupled signaling modulation – cell-based, rat, thallium flux, HTS, primary screen (AID 488969). The settings on record: HEK293 rat mGluR8, GIRK (G protein-gated inwardly rectifying potassium channel) thallium flux, FluoZin2; at 10 µM; stronger effect = higher value; submaximal glutamate (EC20) added with thallium.
Chain of Metabotropic glutamate receptor 8 (Rattus norvegicus) (P70579 whole entry, looked up): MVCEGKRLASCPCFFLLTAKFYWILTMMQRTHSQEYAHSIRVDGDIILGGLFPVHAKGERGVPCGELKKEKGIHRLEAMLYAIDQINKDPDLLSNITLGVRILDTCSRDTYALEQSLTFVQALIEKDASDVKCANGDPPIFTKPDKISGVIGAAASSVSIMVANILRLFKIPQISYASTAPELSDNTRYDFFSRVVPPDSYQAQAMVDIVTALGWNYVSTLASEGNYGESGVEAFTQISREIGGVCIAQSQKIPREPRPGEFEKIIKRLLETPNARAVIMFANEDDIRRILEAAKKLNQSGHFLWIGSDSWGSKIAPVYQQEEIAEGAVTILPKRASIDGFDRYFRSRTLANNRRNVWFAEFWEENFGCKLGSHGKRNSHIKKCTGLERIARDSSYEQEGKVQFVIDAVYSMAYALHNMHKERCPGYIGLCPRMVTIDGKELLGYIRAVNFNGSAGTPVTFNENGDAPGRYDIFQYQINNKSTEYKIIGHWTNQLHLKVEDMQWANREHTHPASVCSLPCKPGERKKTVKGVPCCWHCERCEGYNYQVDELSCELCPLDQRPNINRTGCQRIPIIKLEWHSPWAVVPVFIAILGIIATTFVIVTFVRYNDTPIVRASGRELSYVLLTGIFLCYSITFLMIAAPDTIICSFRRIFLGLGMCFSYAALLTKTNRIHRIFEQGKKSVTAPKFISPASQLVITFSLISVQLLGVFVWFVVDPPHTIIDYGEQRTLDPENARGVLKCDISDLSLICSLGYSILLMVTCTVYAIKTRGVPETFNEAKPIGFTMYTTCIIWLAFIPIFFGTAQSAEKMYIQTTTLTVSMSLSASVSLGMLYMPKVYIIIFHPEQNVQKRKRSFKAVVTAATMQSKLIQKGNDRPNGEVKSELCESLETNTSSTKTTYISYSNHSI
With `Cc1cccc(C(=O)Nc2ccc(NC(=O)Cc3ccc(Cl)cc3)cc2)c1`, the z-score was -0.0593.

Turning to `COC(=O)N/N=C\c1c(C)nn(-c2ccccc2)c1Cl`, the z-score is -0.389.

For the compound `COC(=O)CC(=O)CSc1nc2c(cc1C#N)CCC2`, the z-score was -0.106.

As to `Cc1ccccc1NS(=O)(=O)c1cc(S(C)(=O)=O)ccc1Cl`, the z-score was -0.0663.

For `CC1CN(CC(=O)c2c(N)n(Cc3ccccc3)c(=O)n(C)c2=O)CC(C)O1` (stereo unspecified), the z-score was 0.178.

Take `CCC(c1c(C)[nH]oc1=O)c1c(C)[nH]oc1=O`: the z-score came to 0.119.

The compound `Cc1ccc(NC(=S)c2nc3ccccc3[nH]2)cc1` came in with a z-score of -1.02.

As for `O=C(Nc1ccc(Oc2ccc3ccccc3c2)cc1)c1ccco1`, the z-score turned out to be 0.388.

`CCN(C(=O)CSc1nc2ccccc2n1CCc1ccccc1)C1CCS(=O)(=O)C1` (stereo unspecified): the z-score was 3.88 (active).

With `Cn1c(C(=O)NCCN2CCCCCC2)cc2c(=O)n(C)c3ccccc3c21`, the z-score was 1.86.

Turning to `Cc1ccc(NC(=O)CSc2nnc(CCCCCNC(=O)OC(C)(C)C)o2)c(C)c1`, the z-score was 0.493.

On to `CCCCCNc1nc(-c2ccccc2)cs1`, for which the z-score was 3.86 (active).

Regarding `CC(O)c1n(C)c(Cl)c[n+]1C` (stereo unspecified), the z-score is -0.00128.

`Cc1ccccc1OCC(=O)N1N=C(C(F)(F)F)CC1(O)C(C)(C)C` (stereo unspecified) showed a z-score of 1.61.

With `O=C(N/N=C\c1cn[nH]c1-c1ccccc1)c1cccnc1`, the z-score was 0.0508.

Turning to `CC(C)(C)NC(=O)C(=O)NNC(=O)c1ccccc1`, the z-score is 1.57.

Compound `Cc1ccccc1C(=O)NC(=S)Nc1ccc(Cc2ccncc2)cc1` came in with a z-score of -0.501.

Compound `Cc1ccc(S(=O)(=O)N2CCN(CCO)CC2)cc1-c1nnc2c3ccccc3c(C)nn12` gave a z-score of -0.156.

Compound `O=C(c1ccccc1)N(Cc1ccc(F)cc1)C1CCS(=O)(=O)C1` (stereo unspecified) had a z-score of -0.0413.

For `Cc1ccc(C(=O)c2ccccc2C(=O)O)c(O)c1`, the z-score was 0.0184.

Consider `O=C(Cc1ccccc1)Nc1nc(=O)c2ccccc2s1`, for which the z-score was 5.11 (active).

For the compound `Cc1ccc(N2C(=S)N=C(Nc3ccccc3C)C23CCOC(C)(C)C3)cc1` (stereo unspecified), the z-score is 15 (active).

Compound `CC(C)OC(=O)/C(=C\C=C\c1ccccc1)NC(=O)c1ccccc1` came in with a z-score of -0.143.

For `COc1cc(C2C(Oc3ccccc3C)C(=O)N2Cc2ccc(F)cc2)cc(OC)c1OC` (stereo unspecified), the z-score was -0.106.

`CCc1nc(C)cn1S(=O)(=O)c1cc(Br)c(C)cc1OC` gave a z-score of -0.193.

In the case of `O=C(N/N=C/c1c(Cl)cccc1Cl)c1cccc(F)c1`, the z-score was 3.05 (active).

For the compound `Cc1ccc(S(=O)(=O)/N=C(/NC(=S)Nc2ccccc2)c2ccccc2)cc1`, the z-score is 0.34.

`COc1ccccc1C(=O)Nc1nnc(-c2ccc3c(c2)CCCC3)o1` had a z-score of -0.536.

Regarding `COc1ccc(C(C)N2CC34C=CC(O3)C(C(=O)OCC(C)C)C4C2=O)cc1` (stereo unspecified), the z-score was 5.16 (active).

`Cc1cccc(NC(=O)C2CCCC2)c1` returned a z-score of 0.277.

Turning to `Cc1ccc(Nc2c([N+](=O)[O-])cc(C(=O)N3CC(=O)Nc4ccccc43)cc2[N+](=O)[O-])c(C)c1`, the z-score was -0.162.

`O=C(COc1ccccc1Cl)NC(=O)NC1CCCC1`: the z-score was found to be 0.502.

`O=C(Cc1cccs1)Nc1nnc(Cc2ccccc2)s1` had a z-score of -0.0843.

In the case of `CC1CCCN(c2nc(-c3cccnc3)nc3scc(-c4ccccc4)c23)C1` (stereo unspecified), the z-score is -0.0274.

`Cc1ccc(CNC(=O)c2ccc3c(=O)n(CCCN4CCCC4=O)c(=S)[nH]c3c2)cc1` registered a z-score of -0.167.

With `c1ccc(-c2nc(-c3ccncc3)no2)cc1`, the z-score is -0.104.

In turn, `CCC(=O)Nc1nc2ccc(S(C)(=O)=O)cc2s1` yielded a z-score of 0.244.

The compound `CN1CCN(C(=S)NC(=O)/C=C/c2cccc3ccccc23)CC1` gave a z-score of 2.03.

The compound `Clc1ccccc1CN1CCC(Cc2ccccc2)CC1` returned a z-score of -0.0513.

As for `CCN1CCCC1CNC(=O)CSCc1nc(-c2ccccc2C)oc1C` (stereo unspecified), the z-score was 4.01 (active).

For `COC(=O)Nc1sc(C(=O)N(C)C)c(C)c1C(=O)OC`, the z-score was 0.175.

In turn, `CCOc1ccc(CNC(=O)CCn2c(=O)oc3ccccc32)cc1OC` gave a z-score of 0.903.

In turn, `COc1nc(N2CCOCC2)nc(C)c1[N+](=O)[O-]` displayed a z-score of -0.535.

`CCC(C)NC(=O)c1ccc(CSCc2cccc(F)c2)o1` (stereo unspecified) displayed a z-score of -0.863.

Compound `CCN(CC)CCNC(=O)c1ccc(Cl)c(S(=O)(=O)Nc2ccccc2OC)c1` yielded a z-score of 0.323.

For `CN(CCNC(=O)c1cc2c(=O)n(C)c3ccccc3c2n1C)Cc1ccccc1`, the z-score amounted to 2.77.

Consider `Cc1ccc(-c2ccc(SCC(=O)c3ccccc3)nn2)cc1`, for which the z-score is 0.138.

`Cc1ccc(NC(=O)C2CCCN2S(=O)(=O)c2cccc3cccnc23)cc1F` (stereo unspecified) returned a z-score of 2.9.

The compound `CCN(CC)S(=O)(=O)c1ccc(N2CCOCC2)c(NC(=O)Cc2ccccc2)c1` registered a z-score of -0.339.

Consider `OC(CNC1CCCC1)COc1c(F)cc(Br)cc1F` (stereo unspecified), for which the z-score was 0.142.

`COc1ccccc1NC(=O)c1cccc(NC(=O)c2ccco2)c1`: the z-score is -0.669.

`COc1cc(CNC2CCCC2)cc(Cl)c1OCc1ccccc1F`: the z-score came out at 2.5.

In turn, `Cc1csc(NC(=O)CSc2nnc(CCNC(=O)c3cccs3)n2C)n1` registered a z-score of -0.0983.

In the case of `CCC1CCCCN1S(=O)(=O)c1ccc(C(=O)Nc2nnc(-c3cccs3)o2)cc1` (stereo unspecified), the z-score was 0.233.

`N#CCSc1nc(Nc2ccc3c(c2)OCO3)c2ccccc2n1` registered a z-score of -0.556.

In turn, `CSc1ccccc1NC(=O)C1CC(c2ccccc2O)=NO1` (stereo unspecified) showed a z-score of -0.288.

The compound `OCCCc1nc2n(n1)C(c1cccs1)C=C(c1ccccc1)N2` (stereo unspecified) returned a z-score of 2.68.

With `CCCCc1ccc(NC(=S)Nc2cccnc2)cc1`, the z-score turned out to be 2.66.

With `COC(=O)c1ccc(Cl)c(NC(=O)CN(c2ccc(OC)c(OC)c2)S(C)(=O)=O)c1`, the z-score turned out to be 2.1.

In turn, `CCOC(=O)c1c(C)nc2c(c1-c1ccc(Cl)cc1)C(=O)CC(C)(C)C2` returned a z-score of -1.24.

Take `CCC(=O)N/C(=N/c1nc(C)cc(C)n1)Nc1cccc(OC)c1`: the z-score is 0.0375.

`N/C(=N\OC(=O)c1ccc(Cl)c(Cl)c1)c1cccnc1` displayed a z-score of -0.145.

As to `c1ccc(COc2ccc(OCCCNC3CCCC3)cc2)cc1`, the z-score worked out at 2.46.

In turn, `CCN1CCN(C(c2ccccc2)c2nnnn2CCc2ccc(OC)c(OC)c2)CC1` (stereo unspecified) yielded a z-score of 0.256.

For the compound `CC(=O)C1CCN(Cc2ccccc2)CC1`, the z-score was found to be -0.262.

Take `COC(=O)c1ccccc1NC(=O)C1CC(=O)N(c2ccc(C)cc2)C1` (stereo unspecified): the z-score stood at -0.265.

As for `CC(C)CC(=O)NC(=S)N(Cc1ccccc1)Cc1ccccc1`, the z-score is 8.66 (active).

`Cc1cc2occ(CC(=O)NC3CCCc4ccccc43)c2cc1C` (stereo unspecified): the z-score is 0.0042.

In turn, `O=C(NC(=S)Nc1cccc(NC(=O)c2ccccc2)c1)c1cccc([N+](=O)[O-])c1` displayed a z-score of -0.0765.

As to `O=C(Nc1nc(-c2ccccn2)cs1)C1CC1`, the z-score was 0.0299.

In the case of `O=C(CSCc1ccccc1)N=Nc1c(O)[nH]c2ccccc12`, the z-score was 6.08 (active).

Compound `O=P(OC1CCCCC1)(OC1CCCCC1)C(O)c1ccccc1` (stereo unspecified) gave a z-score of -0.904.

Take `COc1ccc(CNC(=O)c2ccc(-c3ccccc3)cc2)cc1`: the z-score is -0.113.

`O=C(O)c1ccccc1NC(=S)NC(NC(=O)c1ccccc1[N+](=O)[O-])C(Cl)(Cl)Cl` (stereo unspecified) gave a z-score of -0.103.

As for `COc1cc(C(=S)N2CCCCC2)ccc1O`, the z-score is 0.0785.

Take `CCn1c2ccccc2c2cc(/C=N/n3cnnc3)ccc21`: the z-score is -1.04.

As to `OC(CN1C2=NCCCN2c2ccccc21)c1ccc(Cl)cc1` (stereo unspecified), the z-score came out at 0.782.

`CC1CCc2c(sc(NS(=O)(=O)c3ccccc3)c2C(=O)OC(C)C)C1` (stereo unspecified): the z-score is 8.13 (active).

Compound `O=C(c1ccccc1)c1ccc(OCCCCN2CCCCC2)cc1` returned a z-score of -0.455.

`O=c1cc(-c2ccccc2)[nH][nH]1` had a z-score of 0.252.

`Cc1cs/c(=N\N=C\c2ccccc2)n1Cc1ccco1` registered a z-score of -0.431.

With `COC(=O)c1nnn(CC(=O)Nc2cccc(Cl)c2C)c1C(=O)OC`, the z-score is -0.193.

Regarding `CCOC(=O)c1cc(-c2ccc(C#N)cc2)nc2c1c(C)nn2CCC#N`, the z-score was -0.234.

Take `Cc1ccnc(NC(=S)NC(=O)/C=C/c2ccccc2)c1`: the z-score was -0.0726.

In the case of `Cc1cccc(CN2C(=O)N/C(=C/c3ccc(C)s3)C2=O)c1`, the z-score worked out at -0.147.

On to `CCN1C(=O)/C(=C\N2CCCc3ccccc32)SC1=S`, for which the z-score was -0.289.

Take `C/C(=N\NC(=S)Nc1cccc(C)c1)c1ccccc1`: the z-score is 5.36 (active).

Turning to `CC(/C=N/n1c(-c2ccccc2)n[nH]c1=S)=C\c1ccco1`, the z-score was 6.02 (active).

As for `CC1Cc2ccccc2N1C(=S)NC(=O)c1ccc(Cl)cc1Cl` (stereo unspecified), the z-score was 13.5 (active).

As to `CNC(=S)N/N=C1\C(=O)c2cccc3cccc1c23`, the z-score is 14.1 (active).

Take `CCOC(=O)Cc1csc(NC(=O)c2ccncc2)n1`: the z-score was -0.235.

Take `Cn1c(N2CCC(C(N)=O)CC2)nc2c1c(=O)n(Cc1cccc(Br)c1)c(=O)n2C`: the z-score worked out at -1.26.

`O=C(CSc1nnnn1C1CCCCC1)NCc1ccco1` displayed a z-score of -0.228.

On to `CCN(CC)c1ncnc2c1cnn2C`, for which the z-score is -0.228.

Turning to `Cc1cc(C)nc(N2CCCC(C(=O)NCCc3cccc(F)c3)C2)n1` (stereo unspecified), the z-score was -0.0417.

In turn, `COc1ccc(S(=O)(=O)N(CCc2ccccc2)CC(=O)NC(C)C)cc1` displayed a z-score of -0.387.

`O=C(CCSCc1ccc(Cl)cc1)NCCC1=CCCCC1` came in with a z-score of -0.242.

In the case of `CC12CNCC(C)(CN(C(c3ccccc3)c3ccccc3)C1)C2`, the z-score is 1.25.

As to `O=C(CCC(=O)OCC(=O)c1ccc(-c2ccccc2)cc1)Nc1cccc2cccnc12`, the z-score worked out at -0.0975.

Consider `COc1cccc(CNC(=O)C2(C)Oc3ccccc3NC2=O)c1` (stereo unspecified), for which the z-score was -0.3.

As for `CCC(=O)NC(=S)Nc1ccccc1C(F)(F)F`, the z-score is 0.0622.

Compound `O=C1CC(c2cccs2)Sc2nc3ccccc3n21` (stereo unspecified) came in with a z-score of 1.16.

The compound `O=C(Nc1ccc(Br)cc1)c1ccc(N2C(=O)C3CC=CCC3C2=O)cc1` (stereo unspecified) showed a z-score of 0.106.

Compound `CCOc1ccc(N2C(=O)CC(SC(=NC)Nc3cccc(F)c3)C2=O)cc1` (stereo unspecified) registered a z-score of -0.588.

Regarding `Cc1nn(C)cc1CNC(=O)Nc1ccc(Br)cc1Cl`, the z-score was -0.126.

For the compound `CC(C)Oc1ccc(C2CC(=O)N(c3ccc(N(C)C)cc3)C2=O)cc1` (stereo unspecified), the z-score turned out to be -0.0638.

Regarding `Cc1ccc(C)c(NC(=O)c2cnn3ccccc23)c1`, the z-score came out at -0.0235.

In turn, `CNC(=S)SCCOc1ccccc1C` yielded a z-score of 0.297.

`CCOC(=O)c1cc2c(nc1N)CC(C)(C)OC2` returned a z-score of -0.353.

For `CSc1ccc(/C=N/NC(=O)CNc2cccc3ccccc23)cc1`, the z-score was 0.3.

`COc1ccc(CC(=O)n2c(CC#N)nc3ccccc32)cc1OC` yielded a z-score of 0.0175.

With `CCCCNc1c2c3c(cccc3n(C)c1=O)C(=O)c1ccccc1-2`, the z-score is 16.2 (active).

`COc1ccc2nc3oc(C(=O)Nc4ccc(OC)c(OC)c4)cc3cc2c1`: the z-score is 4.91 (active).

Regarding `CCc1nc(Nc2ccc(OC)c(OC)c2)c2nnn(Cc3ccccc3Cl)c2n1`, the z-score was determined as 0.049.

Turning to `Cc1cc(N2CCN(c3nc(N4CCOCC4)nc4ccccc34)CC2)c2ccccc2n1`, the z-score is 0.213.

Compound `CCCCN(C)CCNC(=O)Cn1ncc2c(=O)oc3ccc(C)cc3c21` came in with a z-score of -0.464.
